Screening data (PubChem BioAssay)
Rows were chosen to be rich in hits. Some 2.5% of all compounds tested hit in one or more screens of this group.
MEKK2 mut-MEK5: signal of MEK5 binding to mutant human MEKK2 PB1 domain; bead flow cytometry, Alexa488-MEK5 binding to MEKK2 mutant; 0.35% of 290,000 active; percent response, % at 10 µM; in the data active = percent response above about 24%, passing the limit was not always enough
MEKK3 PB1 HTS: modulators (inhibitors or enhancers) of MEK5 binding to human MEKK3 PB1 domain; Q99759; bead-based flow cytometry, Alexa488-MEK5 binding to MEKK3; actives lie on both sides; 0 = blocked by unlabeled MEK5, 100 = vehicle; binding response (% of control), % at 10 µM; 1.4% of 290,000 active; AID 1529;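 active = binding response more than 3 SD above or below the average of its plate-row segment, actives on both sides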;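 note: Alexa488 bead fluorescence after subtracting the streptavidin-only scavenger bead signal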
Target sequence (Q99759 whole entry, looked up, the tested form may be a part): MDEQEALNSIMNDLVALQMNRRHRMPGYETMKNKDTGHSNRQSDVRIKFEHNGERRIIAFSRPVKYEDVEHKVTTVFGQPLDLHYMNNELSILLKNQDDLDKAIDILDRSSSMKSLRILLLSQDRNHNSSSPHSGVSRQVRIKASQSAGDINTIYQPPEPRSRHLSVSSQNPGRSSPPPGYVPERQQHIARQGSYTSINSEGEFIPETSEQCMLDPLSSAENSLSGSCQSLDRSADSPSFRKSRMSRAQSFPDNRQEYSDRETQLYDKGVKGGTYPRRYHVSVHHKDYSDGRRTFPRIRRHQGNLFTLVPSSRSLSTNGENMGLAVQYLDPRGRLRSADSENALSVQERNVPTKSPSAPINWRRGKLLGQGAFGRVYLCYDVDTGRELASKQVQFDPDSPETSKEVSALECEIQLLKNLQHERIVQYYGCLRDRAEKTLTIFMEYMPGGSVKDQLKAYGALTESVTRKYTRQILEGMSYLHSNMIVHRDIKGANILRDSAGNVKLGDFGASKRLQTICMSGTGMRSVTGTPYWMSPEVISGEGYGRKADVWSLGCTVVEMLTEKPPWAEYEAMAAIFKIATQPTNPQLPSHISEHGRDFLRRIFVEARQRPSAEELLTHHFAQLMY
MEKK2 WT-MEK5: raises or lowers MEK5 binding to wildtype human MEKK2 PB1 domain | Q9Y2U5 | bead flow cytometry, Alexa488-MEK5 binding to MEKK2 WT; actives lie on both sides | binding response (% of control), % at 10 µM | 1.1% of 290,000 active | AID 1531; in the data active = binding response below about 67% or above about 130%
GRK2 aptamer HTS: inhibitors of human GRK2 displacing RNA aptamer | P25098 | AID 488847 | inhibition of aptamer binding, % at 10 µM | 0.59% of 330,000 active | bead flow cytometry, FAM-aptamer displacement from GRK2;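 active = inhibition of aptamer binding above 40%, roughly 3 SD of noise, on plates passing a quality check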;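 note: median bead fluorescence of bound FAM aptamer so fluorescent compounds give negative values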
MEKK2wt confirm: raises or lowers MEK5 binding to wildtype human MEKK2, retest; AID 1892; 2.4% of 5,900 active; binding response (% of control), % at 10 µM; bead flow cytometry, Alexa488-MEK5 binding to MEKK2 WT; actives lie on both sides; shares compounds with MEKK3 PB1 HTS; in the data active = binding response below about 16% or above about 210%; inactive = in between
MEKK2mut confirm: signal of MEK5 binding to mutant human MEKK2, retest. shares compounds with MEKK3 PB1 HTS. 2% of 5,900 active. bead flow cytometry, Alexa488-MEK5 binding to MEKK2 mutant. percent response, % at 10 µM; in the data active = percent response mostly above about 71%, no sharp cut-off; inactive = mostly below about 38%;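 note: higher means compound restores mutant binding toward wildtype level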
MEKK3-MEK5 inh: confirmation of inhibitors of MEK5 binding to human MEKK3 | shares compounds with MEKK3 PB1 HTS | bead flow cytometry, Alexa488-MEK5 binding to MEKK3; hits give low values | binding response (% of control), % at 10 µM | 1.8% of 5,900 active | AID 1894;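 active = binding response below 72% of control, or above a set upper limit, though filed actives all read lower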;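 note: lower values mean stronger disruption of MEK5 binding to MEKK3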
Large screens that a line does not name were inactive (follow-up assays come after a bar, where shown); [ ] = dose if it differs, or a comment.

CC(C)C(=O)Nc1nnc(SCC(=O)NC2CC2)s1	MEKK3 PB1 HTS 7.0[inhibitor], MEKK2 WT-MEK5 11[inhibitor] | MEKK2wt confirm inactive | MEKK2mut confirm inactive | MEKK3-MEK5 inh inactive
Cc1cc(=S)nc(-c2ccccn2)[nH]1	MEKK3 PB1 HTS 57[inhibitor], MEKK2 WT-MEK5 59[inhibitor] | MEKK2wt confirm inactive | MEKK2mut confirm inactive | MEKK3-MEK5 inh inactive
O=C(CNC(=O)N1CC(=O)Nc2ccccc21)Nc1nccs1	none
CCn1c(SCC(=O)N2CCOCC2)nnc1-c1ccco1	none
NNC(=O)[C@H]1C[C@@H]1c1ccccc1	MEKK3 PB1 HTS 152 | MEKK2wt confirm inactive | MEKK2mut confirm inactive | MEKK3-MEK5 inh inactive
O=C(O)Cc1sc(-c2ccc(Cl)cc2)nc1-c1ccccc1	MEKK3 PB1 HTS 123 | MEKK2wt confirm inactive | MEKK2mut confirm inactive | MEKK3-MEK5 inh inactive
N#C/C(=C\c1ccc(OCc2ccccc2)cc1)C(N)=O	MEKK3 PB1 HTS 131.0 | MEKK2wt confirm inactive | MEKK2mut confirm inactive | MEKK3-MEK5 inh inactive
CCOC(=O)c1c(CSc2ccc(C)cc2)n(C)c2cc(Br)c(O)c(CN(C)C)c12	MEKK2 WT-MEK5 145 | MEKK2wt confirm inactive | MEKK2mut confirm inactive | MEKK3-MEK5 inh inactive
COC(=O)c1c(NC(=O)c2cccnc2)sc(C)c1C	none
Cc1cc[n+](CC[n+]2ccc(C)cc2)cc1	none (no result: MEKK2 mut-MEK5, MEKK3 PB1 HTS, MEKK2 WT-MEK5)
COCCOC(=O)c1c(C)oc2ccc(NS(=O)(=O)c3ccc(C)cc3)cc12	MEKK3 PB1 HTS 135 | MEKK2wt confirm inactive | MEKK2mut confirm inactive | MEKK3-MEK5 inh inactive
O=C(c1ccc(Cn2cnnn2)cc1)N1CCCC(Nc2ccc(F)c(F)c2)C1 (stereo not given)	none
Cc1ccc(C(=O)Nc2ccc(NC(=O)c3ccc(C)o3)cc2)o1	none
CCOc1ncccc1C(=O)OCC(=O)Nc1ccc(C)c(S(=O)(=O)N(C)C)c1	MEKK3 PB1 HTS 73.0[inhibitor] | MEKK2wt confirm inactive | MEKK2mut confirm inactive | MEKK3-MEK5 inh inactive
CCOC(=O)C(NC(=O)Nc1ccc(Cl)cn1)(Oc1ccc(F)cc1)C(F)(F)F (stereo not given)	MEKK3 PB1 HTS 152 | MEKK2wt confirm inactive | MEKK2mut confirm inactive | MEKK3-MEK5 inh inactive
CCN(CC)c1c2c(c(C#N)c3nc4ccccc4n13)CCC2	MEKK3 PB1 HTS 69[inhibitor] | MEKK2wt confirm inactive | MEKK2mut confirm inactive | MEKK3-MEK5 inh inactive
C#CCOCCOCCOCCNc1nc(N2CCN(C(=O)C(Cc3ccc(O)cc3)n3cc(C(N)C(C)CC)nn3)CC2)nc(N2CCN(C(=O)C(Cc3ccc(O)cc3)n3cc(C(N)C(C)CC)nn3)CC2)n1 (stereo not given)	MEKK2 WT-MEK5 145 | MEKK2wt confirm inactive | MEKK2mut confirm inactive | MEKK3-MEK5 inh inactive
CCCCNC(=S)NC(=O)c1ccccc1Br	MEKK3 PB1 HTS 154 | MEKK2wt confirm inactive | MEKK2mut confirm inactive | MEKK3-MEK5 inh inactive
CCC(C)N1C(=O)/C(=C/c2c(NCCCOC(C)C)nc3c(C)cccn3c2=O)SC1=S (stereo not given)	MEKK2 mut-MEK5 123.0, MEKK3 PB1 HTS 32.0[inhibitor] (no result: MEKK2 WT-MEK5) | MEKK2wt confirm inactive | MEKK2mut confirm inactive | MEKK3-MEK5 inh inactive
COCCCN1C(=O)C(=O)/C(=C(/O)c2ccc(OC)cc2)C1c1ccc(O)c(OC)c1 (stereo not given)	none
Cc1cc(NC(=O)CSc2n[nH]c(-c3ccc(Cl)cc3Cl)n2)no1	none (no result: MEKK2 mut-MEK5, MEKK3 PB1 HTS, MEKK2 WT-MEK5)
CCN(C(=O)CSc1nnc(-c2ccncc2)n1Cc1ccccc1)C1CCS(=O)(=O)C1 (stereo not given)	none
CCOC(=O)c1sc2nc(CSc3ccccc3)nc(N3CCCN(C)CC3)c2c1C	MEKK3 PB1 HTS 130 | MEKK2wt confirm inactive | MEKK2mut confirm inactive | MEKK3-MEK5 inh inactive
ON=C1c2cc(OCCN3CCCCC3)ccc2-c2ccc(OCCN3CCCCC3)cc21	MEKK2 mut-MEK5 31, MEKK2 WT-MEK5 232 | MEKK2wt confirm inactive | MEKK2mut confirm inactive | MEKK3-MEK5 inh inactive
Cc1ccc(C(=O)OCC(=O)NC2CCCCC2)cc1S(=O)(=O)N1CCCCC1	none (no result: MEKK2 mut-MEK5, MEKK3 PB1 HTS, MEKK2 WT-MEK5)
Cc1nc(CS(=O)(=O)c2ccc(Cl)cc2)sc1C(=O)O	MEKK3 PB1 HTS 129 | MEKK2wt confirm inactive | MEKK2mut confirm inactive | MEKK3-MEK5 inh inactive
COc1ccc(N(CC(=O)NCCSCc2ccccc2C)S(=O)(=O)c2ccccc2)cc1	none
c1ccc2c(c1)ccc1ccccc12	none (no result: MEKK2 mut-MEK5, MEKK3 PB1 HTS, MEKK2 WT-MEK5)
Cc1ccc(Nc2cc(C)nc(N3CCOCC3)n2)cc1	none
CCN1CCN(c2ccc(S(=O)(=O)N3CCCCC3)cc2NC(=O)/C=C/c2cc(OC)ccc2OC)CC1	MEKK2 mut-MEK5 25, MEKK2 WT-MEK5 174 | MEKK2wt confirm inactive | MEKK2mut confirm inactive | MEKK3-MEK5 inh inactive
COc1ccc(CCNC(=O)CC2Nc3cc(C)c(C)cc3NC2=O)cc1OC (stereo not given)	MEKK3 PB1 HTS 0.0[inhibitor], MEKK2 WT-MEK5 1.0[inhibitor] | MEKK2wt confirm inactive | MEKK2mut confirm inactive | MEKK3-MEK5 inh inactive
Cc1nc2ccccc2nc1OCc1cccc(Cl)c1	MEKK3 PB1 HTS 128 | MEKK2wt confirm inactive | MEKK2mut confirm inactive | MEKK3-MEK5 inh inactive
Cc1cc2nnc(SCC(=O)Nc3cc(S(=O)(=O)N4CCOCC4)ccc3Cl)n2c2ccccc12	none
O=C(CS(=O)(=O)c1ccc(Cl)cc1)Nc1nnc(-c2cccs2)o1	none
CC(=O)Nc1ccc(S(=O)(=O)NCCOc2ccc(Cl)cc2C)cc1	none
Cc1ccc(N2CC(C(=O)N/N=C/c3c(F)cccc3Cl)CC2=O)cc1 (stereo not given)	none
Cn1cc(/C=C2\SC(=S)N(NC(=O)c3ccccc3)C2=O)c2ccccc21	none
Cc1ccc(-n2nnnc2-c2ccccc2)cc1	none
O=C(CNC(=S)NC(=O)c1ccccc1Br)c1ccccc1	none
Clc1ccc(OCCCCN2CCCCC2)cc1	none
CCN(CC)CCNC(=O)c1cc2c(-c3ccc(Cl)cc3)nn(C)c2s1	MEKK2 WT-MEK5 191 | MEKK2wt confirm inactive | MEKK2mut confirm inactive | MEKK3-MEK5 inh inactive
COCCCn1c(SCC(=O)Nc2ccc(NC(C)=O)cc2)nc2sc3c(c2c1=O)CCC3	none
C#CCOCCOCCOCCNc1nc(N2CCN(C(=O)[C@H](CCCCN)n3cc([C@@H](N)CC(C)C)nn3)CC2)nc(N2CCN(C(=O)[C@H](CCCCN)n3cc([C@@H](N)CC(C)C)nn3)CC2)n1	MEKK2 WT-MEK5 136 | MEKK2wt confirm inactive | MEKK2mut confirm inactive | MEKK3-MEK5 inh inactive
Cc1cc(C(F)F)nn1CC(=O)NCc1ccccc1F	MEKK3 PB1 HTS 141 | MEKK2wt confirm inactive | MEKK2mut confirm inactive | MEKK3-MEK5 inh inactive
COc1ccc(N2C(=O)/C(=C/c3ccc([N+](=O)[O-])cc3)C=C2c2ccccc2)cc1	MEKK3 PB1 HTS 76.0[inhibitor], MEKK2 WT-MEK5 -10.0 | MEKK2wt confirm inactive | MEKK2mut confirm inactive | MEKK3-MEK5 inh inactive
COc1ccc(S(=O)(=O)NC2CC(=O)N(c3ccccc3)C2)cc1C (stereo not given)	none (no result: MEKK2 mut-MEK5, MEKK3 PB1 HTS, MEKK2 WT-MEK5)
CCOC(=O)NC(=O)CSc1nnnn1-c1ccc(Cl)cc1	none
CCOC(=O)c1ccc(N/C=C\C(=O)c2cccc(OC)c2)cc1	MEKK3 PB1 HTS 201.0 | MEKK2wt confirm inactive | MEKK2mut confirm inactive | MEKK3-MEK5 inh inactive
